VP16 counter: VP16 counterscreen qHTS for inhibitors of ROR gamma transcriptional activity; AID 2546, 2010; Drosophila S2 Gal4-VP16 UAS-luciferase, luminescence, 20 h; hit rate 3.5% among 310,000; Potency, µM (doses to about 53.6 µM), for inactives: at the top dose activity, negative = inhibition, usual class: inhibitors;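 note: Gal4-VP16 expression switched on by copper sulfate through the metallothionein promoter; potency is the fitted concentration of half-maximal effect; % is set by controls: 0 for no effect and ±100 for the full control effect; nearly all actives have a fitted effect of over 50% in size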
p53 reactivator: qHTS assay for re-activators of p53 using a Luc reporter; H1299 p53-A138V BP100-luciferase reporter, luminescence, 24 h; Potency, µM (doses to about 92.2 µM), without a hit: at the highest dose activity change, positive = activation, hits mostly activators; hit rate 0.063% among 320,000; AID 504706, 2011; note: potency is the fitted concentration of half-maximal effect; % of control where 0% means no effect; nearly all actives have a fitted effect of over 45% in size
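H1299 (p53-null), stable ts p53-A138V + BP100-Luc; 1000 cells/well, Opti-MEM/10% FBS; cpd 4 pt, 1:5; 24 h, 37 deg C, 5% CO2; detection reagent 10 min RT; luminescence.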
Giardia killer: Small Molecules that selectively kill Giardia lamblia: qHTS; hit rate 0.15% among 340,000; activity change, % at 7.66 µM, hits read low; Giardia lamblia trophozoite viability; in the data active = activity change below about -80%; inconclusive = between about -30% and that limit;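 note: parasites exposed to compound for two days anaerobically before the ATP read; % is set by controls: 0 for no effect and ±100 for the full control effect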
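Viability, read as ATP luminescence: trophozoites at 100 cells/well, compound added, 48 hrs anaerobic at 37 deg C, then 15-30 min room-temperature development before reading.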
ELG1 repair inh: qHTS screen for small molecules that inhibit ELG1-dependent DNA repair in human embryonic kidney (HEK293T) cells expressing luciferase-tagged ELG1; hit rate 2.3% among 330,000; HEK293T ELG1-luciferase reporter, luminescence, 16 h; DNA damage induced by 5-fluorouridine; Potency, µM (doses to about 46.1 µM), without a hit: top-dose activity change, negative = inhibition, most hits filed as inhibitors; note: potency is the fitted concentration of half-maximal effect; % is set by controls: 0 for no effect and ±100 for the full control effect; nearly all actives have a fitted effect of over 55% in size
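Cells (2,000 per well) received 5-fluorouridine plus test compound or DMSO and were incubated 16 hr at 37 °C, 5% CO2. Luciferase activity was read by luminescence 30 min after ONE-Glo addition; signal suppression marked inhibition of damage-induced ELG1 function.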
BRCA1 expr act: qHTS Assay to Identify Small Molecule Activators of BRCA1 Expression. MCF7-BRCA1-FFLuc reporter, luminescence, 48 h; response scale: scaled: vehicle 0%, 10 µM genistein 100%. Potency, µM (highest dose often 46.1 µM), for inactives: at the top dose activation, actives largely listed as activators. hit rate 1.1% among 380,000. AID 624202, 2012; note: potency is the fitted concentration of half-maximal effect; nearly all actives have a fitted effect of over 80% in size
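Luminescence from a BRCA1-driven firefly luciferase in MCF7 cells was read after 48 h compound exposure at 37 C. Data normalized against DMSO and a 10microM genistein activation control, then curve-fitted across the titration.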
RORgamma inh: qHTS for inhibitors of ROR gamma transcriptional activity | Nuclear receptor ROR-gamma (Mus musculus), P51450 | Drosophila S2 Gal4-RORgamma UAS-luciferase reporter, 20 h | Potency, µM (highest dose often 53.6 µM), without a hit: at the top dose activity change, negative = inhibition, usual class: inhibitors | AID 2551, 2010 | hit rate 5.4% among 310,000; note: potency is the fitted concentration of half-maximal effect; % is set by controls: 0 for no effect and ±100 for the full control effect; nearly all actives have a fitted effect of over 60% in size
Target sequence (P51450 whole entry, looked up, the tested form may be a part): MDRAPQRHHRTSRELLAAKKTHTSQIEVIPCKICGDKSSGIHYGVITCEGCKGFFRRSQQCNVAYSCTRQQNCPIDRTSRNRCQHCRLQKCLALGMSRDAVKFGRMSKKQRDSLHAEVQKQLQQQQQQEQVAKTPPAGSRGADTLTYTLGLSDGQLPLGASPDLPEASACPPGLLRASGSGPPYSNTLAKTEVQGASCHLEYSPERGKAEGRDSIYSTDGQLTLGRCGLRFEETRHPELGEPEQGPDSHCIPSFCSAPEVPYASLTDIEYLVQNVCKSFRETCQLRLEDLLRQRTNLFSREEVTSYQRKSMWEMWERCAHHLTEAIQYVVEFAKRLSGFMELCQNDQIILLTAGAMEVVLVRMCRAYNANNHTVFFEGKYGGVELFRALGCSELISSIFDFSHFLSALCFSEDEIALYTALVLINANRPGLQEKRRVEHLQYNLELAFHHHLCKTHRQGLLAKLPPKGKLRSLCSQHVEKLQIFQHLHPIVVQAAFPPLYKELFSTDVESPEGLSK
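Stably transfected Drosophila Schneider cells are the test system, with ROR gamma fused to Gal4 and luciferase under UAS control; luminescence is read after 20 hr of 700 uM copper sulfate induction at ambient temperature.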
Active calls of the source: *; u = inconclusive; x = no result given; [ ] = dose if it differs, or a comment. Hits are enriched below; roughly 7.6% of the tested compounds scored in any of these assays. Unless noted, calls come from the whole dose curve; as a rule, active = well fitted curve in the direction sought with a large enough effect; inconclusive = small, poorly fitted or top-dose-only effect, or another doubt; inactive = no such curve, though single readings can be large; an effect the other way counts as inactive or inconclusive.

SMILES | VP16 counter | p53 reactivator | Giardia killer | ELG1 repair inh | BRCA1 expr act | RORgamma inh
CCNC(=O)C1CC(=O)N(Cc2ccc3c(c2)OCO3)C(=Nc2ccc(F)cc2)S1 (configuration not stated) | -11% | 4% | 4 | -8% | -4% | -27%
N#Cc1cccc(NC(=O)COC(=O)CCc2nc3ccccc3c(=O)[nH]2)c1 | 3%[10 µM] | -1% | 9 | 9% | 2% | -6%
COc1ccc(/C=N\NC(=O)c2ccccc2F)cc1COc1ccc(F)cc1 | -8% | 20% | -16 | 16% | 2% | -28%
O=C(COc1ccc(Br)cc1)N1CCc2ccccc21 | -20% | 12% | -8 | u | 7.1µM* | -1%
Cc1[nH]n(C(N)=S)c(=O)c1N=Nc1ccccc1C(F)(F)F | 2.5µM* | 13% | u | -14% | 14% | 0.32µM*
CCN(CC)C(=S)NC(=O)C12CC3CC(CC(C3)C1)C2 | 5µM* | -1% | 10 | 10% | -2% | 2.5µM*
Cc1sc2nc(CN3CCOCC3)nc(NCCc3ccccc3)c2c1C | u | -3% | -1 | u | -20% | 7.1µM*
CCOc1ccc(-c2c(C(=O)N/N=C/c3ccccc3)nnn2-c2nonc2N)cc1 | -8% | -3% | -4 | 6% | 19% | -17%
Cc1cccc(NC(=O)NCC(F)(F)F)n1 | -3% | 1% | -5 | -3% | 4% | 2%
CCC(C)n1c(SCC(=O)N(CC)c2c(N)n(Cc3ccccc3)c(=O)[nH]c2=O)nc2ccccc2c1=O (configuration not stated) | x | x | -6 | x | -4% | x
Oc1ccc(Br)cc1-c1cc(-c2ccccc2)n[nH]1 | u | u | -12 | -2% | -61% | 1.3µM*
O=C(NCC1CC1)c1ccc2c3n(nc2c1)-c1ccc(Cl)cc1CO3 | x | x | -4 | x | 2.5µM* | x
O=[N+]([O-])c1cc(C(F)(F)F)ccc1NCCc1c[nH]c2ccccc12 | u | 40µM* | -13 | u | -26% | 25%
CCOC(=O)C1C(C(=O)OC)=C(c2ccc(F)cc2)c2ccc(OC)cc2N1S(=O)(=O)C(F)(F)F (configuration not stated) | -3%[40.7 µM] | x | x | x | x | 29%[40.7 µM]
COc1ccc(Cl)cc1NC(=S)NN1CCOCC1 | u | -4% | -1 | 0% | 0% | 5µM*
C=CCNC(=S)Nc1ccc2nc(C)oc2c1 | -12% | 3% | 38 | 0% | 24% | -16%
COc1cc(/C=C/C(=O)OCC(=O)N2CCN(S(=O)(=O)c3ccc(C)cc3C)CC2)ccc1O | -7% | -10% | -3 | 21µM* | -39% | 2%[10 µM]
COc1cc(NC(=O)Cn2c(-c3cncs3)nc3ccccc32)cc(OC)c1OC | u | -15% | -5 | u | -15% | u
COc1ccc(C(=O)NCCC2=CCCCC2)cc1 | u | u | -4 | u | -36% | 13µM*
O=C(Nc1ccc(C(=O)NCc2ccccc2)cc1)C1=CSCCO1 | 25% | 8% | 13 | u | 59% | u
COc1cccc(CNC(=O)CSc2nnc3c(n2)[nH]c2ccc(F)cc23)c1 | -9% | 3% | u | 2% | -15% | -26%
Cc1cc(C)n(-c2nnc(NCc3ccc(Cl)cc3)nn2)n1 | 4% | 13% | -22 | -10% | -42% | u
CN1CCN(Cc2nc3ccccc3c(=O)n2Cc2nc(-c3ccc([N+](=O)[O-])cc3)cs2)CC1 | 18µM* | u | 3 | u | -69% | 7.9µM*
COCCCNC(=O)CCCn1c(=O)c2ccccc2n(CC(=O)Nc2c(C)cccc2C)c1=O | x | 6% | 8 | -9% | -18% | -21%[0.365 µM]
Cc1ccc(CN=Cc2[nH]c3ccc(Br)c(Cl)c3c2O)cc1 | u | 3% | 8 | 1% | -28% | 13µM*
SMILES | VP16 counter | p53 reactivator | Giardia killer | ELG1 repair inh | BRCA1 expr act | RORgamma inh
Cc1cc(NC(=O)C(=O)NCCN2CCN(C(=O)c3cccs3)CC2)ccc1Br | -7% | -7% | 2 | u | -1% | u
Cc1ccc(N(C)S(=O)(=O)c2cccc(C(=O)N(C)Cc3cnn(-c4ccccc4)c3)c2)cc1 | x | -3% | -9 | 16µM* | -63% | x
COc1cc(OC)c(C(=O)O/N=C(\N)c2ccccc2)cc1OC | -11% | 15% | 0 | 11% | 19% | -8%
Cc1sc2ncnc(NCc3ccco3)c2c1C | 20µM* | 23% | -12 | u | -21% | 19%
Cc1nnc(C)n1/N=C/c1cc2ccccc2nc1Cl | 5% | -3% | -8 | 4% | 2% | -11%
Cc1ccc(-c2nnc(NC3CCCCC3)c3ccccc23)cc1S(=O)(=O)N1CCN(C)CC1 | 5% | -2% | 6 | 23µM* | -54% | 0%
O=c1c2ccccc2sc2ccc(NCCCN3CCOCC3)cc12 | x | x | -7 | x | 11µM* | x
CN(C)c1ccc(/C=N/NC(=O)CNC(=O)/C=C/c2ccco2)cc1 | 19% | 8% | 3 | 36% | 11% | u
O=C(COC(=O)CCc1nc2ccccc2n1-c1ccccc1)Nc1ccc(N2CCCCC2)cc1 | 6.3µM* | 4% | 11 | 15% | -1% | u
Nc1nonc1C(=O)NCCNCc1cc(Br)ccc1OCc1ccc(F)cc1 | 13µM* | -14% | -14 | -10% | -1%[1.84 µM] | -37%
C(=N\Nc1nc(N2CCCCCC2)nc(N2CCCCCC2)n1)/c1ccccc1 | u | 10% | -21 | 2% | -12% | 8.9µM*
CCCOC(=O)c1ccc(NC(=O)C2CCCO2)cc1 (configuration not stated) | -3% | u | -2 | u | 11µM* | 14%
COc1ccc(CNC(=O)Nc2ccccc2)cc1 | -6% | 13% | -7 | u | u | 32%
N#C/C(=C(/O)COC(=O)COc1cccc(Br)c1)c1nc2ccccc2[nH]1 | 13µM* | 2% | u | u | 13% | -11%
O=C(Nc1cccc(C(F)(F)F)c1)C1CCN(S(=O)(=O)c2ccc(N3CCCC3=O)cc2)CC1 | 13µM* | -9% | -7 | -25% | -43% | u
CCC(=O)Nc1nc2ccccc2n1Cc1ccc(Cl)cc1 | 1.3µM* | 0% | -28 | u | -32% | 0.4µM*

Compound activity (PubChem BioAssay)
